# Several values for one entry are separate records, joined by “and”; a condition that tells them apart may be missing. Equal values may be shown once. Read-outs that look alike come from different tables or passages of the source.
# How the values were obtained:
# [1] = system: PKN1; conditions: n = 1
# [2] = system: PKN2; conditions: concentration: 1 μM, replicates: in singlicate; n = 1
# [3] = system: PLK1; conditions: n = 1
# [4] = system: PLK2; conditions: concentration: 1 μM, replicates: in singlicate; n = 1
# [5] = system: PLK3; conditions: concentration: 1 μM, replicates: in singlicate; n = 1
# [6] = system: PLK4; conditions: n = 1
# [7] = system: PRKCD; conditions: concentration: 1 μM, replicates: in singlicate; n = 1
# [8] = system: PRKCE; conditions: n = 1
# [9] = system: PRKCH; conditions: n = 1
# [10] = system: PRKCI; conditions: n = 1
# [11] = system: PRKCQ; conditions: n = 1
# [12] = system: PRKD1; conditions: concentration: 1 μM, replicates: in singlicate; n = 1
# [13] = system: PRKD2; conditions: n = 1
# [14] = system: PRKD3; conditions: n = 1
# [15] = system: PRKG1; conditions: n = 1
# [16] = system: PRKG2; conditions: n = 1
# [17] = system: T1, PRKR; conditions: n = 1
# T1 construct: gene EIF2AK2
# [18] = system: PRKX; conditions: n = 1
# [19] = system: PRP4; conditions: n = 1
# [20] = system: T2, PYK2; conditions: n = 1
# T2 construct: gene PTK2B
# [21] = concentration: 1 μM, replicates: in singlicate
# [22] = concentration: 1 μM,replicates: in singlicate, 1 µM
# 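Also: KINOMEscan kinase panel screen.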
compound,measurement,setting,value
COc1cc2ncnc(Nc3ccc4nc(-c5ccccc5)[nH]c4c3)c2cc1OC.Cl [GW282450],%Inh,[1]; [21],0%
same,%Inh,[2],0%
same,%Inh,[3]; [21],9%
same,%Inh,[4],0%
same,%Inh,[5],0%
same,%Inh,[6]; [21],94.5%
same,%Inh,[7],14%
same,%Inh,[8]; [21],17%
same,%Inh,[9]; [21],0%
same,%Inh,[10]; [21],31%
same,%Inh,[11]; [21],11%
same,%Inh,[12],0%
same,%Inh,[13]; [21],5%
same,%Inh,[14]; [21],7%
same,%Inh,[15]; [21],0%
same,%Inh,[16]; [21],13%
same,%Inh,[17]; [21],13%
same,%Inh,[18]; [21],5%
same,%Inh,[19]; [21],10%
same,%Inh,[20]; [21],7%
Cc1cc(N2Cc3ccccc3C2)nc(Nc2ccc(S(=O)(=O)N3CCOCC3)cc2)n1.Cl [GSK1669917],%Inh,[1]; [21],0%
same,%Inh,[2],0%
same,%Inh,[3]; [21],0%
same,%Inh,[4],8%
same,%Inh,[5],0%
same,%Inh,[6]; [21],0%
same,%Inh,[7],0%
same,%Inh,[8]; [21],3%
same,%Inh,[9]; [21],10%
same,%Inh,[10]; [21],17%
same,%Inh,[11]; [21],0%
same,%Inh,[12],0%
same,%Inh,[13]; [21],0%
same,%Inh,[14]; [21],0%
same,%Inh,[15]; [21],0%
same,%Inh,[16]; [21],0%
same,%Inh,[17]; [21],0%
same,%Inh,[18]; [21],0%
same,%Inh,[19]; [21],16%
same,%Inh,[20]; [21],0%
Cc1cc(-c2ccc3c(c2)CC[C@@H](N[C@@H](C)c2ccccc2)C3)cnc1N.Cl [GW412617],%Inh,[1]; [21],8%
same,%Inh,[2],0%
same,%Inh,[3]; [21],16%
same,%Inh,[4],0%
same,%Inh,[5],0%
same,%Inh,[6]; [21],0%
same,%Inh,[7],7%
same,%Inh,[8]; [21],0%
same,%Inh,[9]; [21],17%
same,%Inh,[10]; [21],0%
same,%Inh,[11]; [21],36%
same,%Inh,[12],18%
same,%Inh,[13]; [21],21%
same,%Inh,[14]; [21],0%
same,%Inh,[15]; [21],9%
same,%Inh,[16]; [21],0%
same,%Inh,[17]; [21],0%
same,%Inh,[18]; [21],12%
same,%Inh,[19]; [21],0%
same,%Inh,[20]; [21],12%
Cl.O=C(Nc1cccc(-c2nn3ncccc3c2-c2ccnc(Nc3cccnc3)n2)c1)c1c(F)cccc1F [GSK312879],%Inh,[1]; [21],45%
same,%Inh,[2],0%
same,%Inh,[3]; [21],0%
same,%Inh,[4],0%
same,%Inh,[5],0%
same,%Inh,[6]; [21],0%
same,%Inh,[7],0%
same,%Inh,[8]; [21],5%
same,%Inh,[9]; [21],16%
same,%Inh,[10]; [21],0%
same,%Inh,[11]; [21],25%
same,%Inh,[12],0%
same,%Inh,[13]; [21],0%
same,%Inh,[14]; [21],25%
same,%Inh,[15]; [21],16%
same,%Inh,[16]; [21],0%
same,%Inh,[17]; [21],0%
same,%Inh,[18]; [21],3%
same,%Inh,[19]; [21],11%
same,%Inh,[20]; [21],0%
Cc1cc(NCC(c2ccccc2)c2ccccc2)nc(NCc2ccc(C(F)(F)F)cc2)n1 [GW497681],%Inh,[1]; [21],0%
same,%Inh,[2],0%
same,%Inh,[3]; [21],0%
same,%Inh,[4],0%
same,%Inh,[5],0%
same,%Inh,[6]; [21],3%
same,%Inh,[7],0%
same,%Inh,[8]; [21],0%
same,%Inh,[9]; [21],0%
same,%Inh,[10]; [21],2%
same,%Inh,[11]; [21],0%
same,%Inh,[12],0%
same,%Inh,[13]; [21],6%
same,%Inh,[14]; [21],0%
same,%Inh,[15]; [21],0%
same,%Inh,[16]; [21],0%
same,%Inh,[17]; [21],0%
same,%Inh,[18]; [21],6%
same,%Inh,[19]; [21],29%
same,%Inh,[20]; [21],6%
Cc1cccc(-c2nc(Nc3ccncc3)c3ccccc3n2)n1 [GW855857],%Inh,[1]; [21],0%
same,%Inh,[2],0%
same,%Inh,[3]; [21],6%
same,%Inh,[4],0%
same,%Inh,[5],0%
same,%Inh,[6]; [21],0%
same,%Inh,[7],29%
same,%Inh,[8]; [21],0%
same,%Inh,[9]; [21],0%
same,%Inh,[10]; [21],32%
same,%Inh,[11]; [21],0%
same,%Inh,[12],86%
same,%Inh,[13]; [21],99%
same,%Inh,[14]; [21],69%
same,%Inh,[15]; [21],7%
same,%Inh,[16]; [21],0%
same,%Inh,[17]; [21],2%
same,%Inh,[18]; [21],0%
same,%Inh,[19]; [21],17%
same,%Inh,[20]; [21],4%
COc1ccc(Nc2nccc(NCCNC(=O)Nc3ccccc3F)n2)cc1 [GSK1379901],%Inh,[1]; [21],16%
same,%Inh,[2],0%
same,%Inh,[3]; [21],0%
same,%Inh,[4],0%
same,%Inh,[5],0%
same,%Inh,[6]; [21],0%
same,%Inh,[7],0%
same,%Inh,[8]; [21],19%
same,%Inh,[9]; [21],19%
same,%Inh,[10]; [21],23%
same,%Inh,[11]; [21],0%
same,%Inh,[12],0%
same,%Inh,[13]; [21],83%
same,%Inh,[14]; [21],0%
same,%Inh,[15]; [21],8%
same,%Inh,[16]; [21],0%
same,%Inh,[17]; [21],1%
same,%Inh,[18]; [21],5%
same,%Inh,[19]; [21],14%
same,%Inh,[20]; [21],8%
CS(=O)(=O)c1ccc(-c2c(-c3ncn[nH]3)sc(N3CCOCC3)c2C#N)cc1,%Inh,[1]; [21],17%
same,%Inh,[2],0%
same,%Inh,[3]; [21],8%
same,%Inh,[4],8%
same,%Inh,[5],16%
same,%Inh,[6]; [21],28%
same,%Inh,[7],41%
same,%Inh,[8]; [21],42%
same,%Inh,[9]; [21],5%
same,%Inh,[10]; [21],24%
same,%Inh,[11]; [21],0%
same,%Inh,[12],19%
same,%Inh,[13]; [21],11%
same,%Inh,[14]; [21],14%
same,%Inh,[15]; [21],12%
same,%Inh,[16]; [21],6%
same,%Inh,[17]; [21],0%
same,%Inh,[18]; [21],32%
same,%Inh,[19]; [21],0%
same,%Inh,[20]; [21],0%
COC(=O)c1c(-c2ccccc2)c2cc(OC)ccc2c(=O)n1Cc1ccccc1,%Inh,[1]; [21],4%
same,%Inh,[2],0%
same,%Inh,[3]; [21],0%
same,%Inh,[4],25%
same,%Inh,[5],20%
same,%Inh,[6]; [21],19%
same,%Inh,[7],19%
same,%Inh,[8]; [21],12%
same,%Inh,[9]; [21],9%
same,%Inh,[10]; [21],0%
same,%Inh,[11]; [21],15%
same,%Inh,[12],0%
same,%Inh,[13]; [21],16%
same,%Inh,[14]; [21],0%
same,%Inh,[15]; [21],0%
same,%Inh,[16]; [21],2%
same,%Inh,[17]; [21],4%
same,%Inh,[18]; [21],4%
same,%Inh,[19]; [21],7%
same,%Inh,[20]; [21],6%
CSc1nn2c(=O)cc(N3CCOCC3)nc2n1Cc1cccc(C(F)(F)F)c1C [GSK2363608],%Inh,[1]; [22],14% and 0%
same,%Inh,[2],0%
same,%Inh,[3]; [22],25% and 8%
same,%Inh,[4],0%
same,%Inh,[5],0%
same,%Inh,[6]; [22],11% and 0%
same,%Inh,[7],0%
same,%Inh,[8]; [22],18% and 0%
same,%Inh,[9]; [22],20% and 0%
same,%Inh,[10]; [22],13% and 18%
same,%Inh,[11]; [22],0% and 66%
same,%Inh,[12],0%
same,%Inh,[13]; [22],7% and 4%
same,%Inh,[14]; [22],21% and 0%
same,%Inh,[15]; [22],39% and 1%
same,%Inh,[16]; [22],16% and 0%
same,%Inh,[17]; [22],5% and 0%
same,%Inh,[18]; [22],36% and 0%
same,%Inh,[19]; [22],32% and 12%
same,%Inh,[20]; [22],0% and 17%

# From PMC5540273 (PLoS ONE, 2017)
